Compound activity: PubChem BioAssay, National Center for Advancing Translational Sciences (NCATS)
Ub-GFP proteasome: ubiquitin-GFP accumulation via proteasome inhibition; AID 526; 67,000 tested, under 10 active; Potency, µM (doses to about 45.9 µM), inactives show top-dose activation (GFP accumulation), actives largely listed as activators; Ubiquitin-GFP reporter cells, proteasome inhibition, GFP fluorescence; response scale: untreated = 0%, 10 µM MG-132 = 100%; active = well fitted activation curve with a large enough effect, not every such curve was filed as active; inconclusive = small, poorly fitted or top-dose-only effect, or another doubt; inactive = no such curve, though single readings can be large or run the other way; also: potency is read from the fitted curve at half-maximal effect
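Proteasome block read as GFP accumulation: ubiquitin(G76V)-GFP U2OS cells exposed to compound (2.9 nM–46 uM) for 4 hr at 37 C. Normalization used untreated cells as 0% and 10 uM MG-132 as 100%; concentration-response curves fitted.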
Tau filament bind: tau filament binding | P10636 | recombinant tau filaments, thioflavin S fluorescence, 15 h; filaments grown with octadecylsulfate alongside compound | Potency, µM (highest dose often 57.1 µM), for inactives: top-dose activity change, negative = inhibition | hit rate 2% among 71,000 | AID 596;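 also: potency is read from the fitted curve at half-maximal effect; % is scaled to controls: 0 for no effect and ±100 for the full control effect; actives lower thioflavin S fluorescence by blocking filaments or displacing dye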
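Assay mix: 1 uM His-tagged tau, 30 uM sodium octadecylsulfate, thioflavine S dye in HEPES/NaCl/DTT buffer. Compound is added prior to the inducer. Fluorescence after 15 h at 37 C.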
ALOX15 inhib: inhibitors of human 15-lipoxygenase (ALOX15); P16050; purified 15hLO-1, xylenol orange hydroperoxide absorbance; Potency, µM (top dose mostly 57.1 µM), without a hit: at the highest dose activity change, negative = inhibition, hits mostly inhibitors; hit rate 1.4% among 74,000; AID 887; also: potency is read from the fitted curve at half-maximal effect; % is scaled to controls: 0 for no effect and ±100 for the full control effect; nearly all actives have a fitted effect of over 55% in size
Target sequence (P16050 whole entry, looked up): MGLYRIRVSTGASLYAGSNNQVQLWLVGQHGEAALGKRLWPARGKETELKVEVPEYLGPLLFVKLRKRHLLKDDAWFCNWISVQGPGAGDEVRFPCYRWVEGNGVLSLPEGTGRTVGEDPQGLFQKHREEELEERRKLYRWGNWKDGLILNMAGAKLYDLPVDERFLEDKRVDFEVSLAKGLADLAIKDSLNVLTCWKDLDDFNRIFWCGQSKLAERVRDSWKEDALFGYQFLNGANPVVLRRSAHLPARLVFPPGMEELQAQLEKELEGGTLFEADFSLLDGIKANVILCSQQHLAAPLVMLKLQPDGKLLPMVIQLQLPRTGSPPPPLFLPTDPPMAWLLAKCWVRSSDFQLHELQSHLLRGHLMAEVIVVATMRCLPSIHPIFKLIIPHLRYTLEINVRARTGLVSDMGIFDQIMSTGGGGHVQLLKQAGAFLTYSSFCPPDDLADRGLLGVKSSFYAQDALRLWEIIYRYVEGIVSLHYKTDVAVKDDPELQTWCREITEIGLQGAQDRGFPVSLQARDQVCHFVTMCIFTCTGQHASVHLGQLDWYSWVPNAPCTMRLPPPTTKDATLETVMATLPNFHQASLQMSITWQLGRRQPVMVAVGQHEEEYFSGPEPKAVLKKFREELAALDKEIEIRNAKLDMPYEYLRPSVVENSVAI
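Purified human 15hLO-1 (40 nM) in 25 mM Hepes pH 7.5, 0.01% Triton X-100, preincubated 15 min RT with compound, then 50 uM arachidonic acid for 6 min. Hydroperoxide read by ferrous/xylenol orange, 30 min; 573/405 nm absorbance ratio gave progress.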
HBB splice mod: hemoglobin beta splicing modulation; Potency, µM (doses to about 46.1 µM), for the others: at the top dose activation, usual class: activators; hit rate 0.06% among 65,000; AID 925; HBB splicing reporter cell assay, activation; EGFP reporter with mutant IVS2-654 intron; response scale: normalised to 500 nM splice-correcting PNA; also: potency is read from the fitted curve at half-maximal effect; 0% is about no effect
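HeLa cells stably expressing EGFP interrupted by mutant beta-globin intron 2 (IVS2-654), 500/well in 2% FCS. Treated with compound for 2 days at 37C. Splicing correction scored as total well GFP intensity (488 nm excitation, 500-520 nm emission); 500 nM antisense PNA served as control.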
15-hLO-2 inh: blocks human 15-lipoxygenase 2 activity; O15296; purified 15hLO-2, xylenol orange hydroperoxide absorbance; hit rate 0.56% among 110,000; Potency, µM (titrated, usually from 57.1 µM), without a hit: at the top dose activity change, negative = inhibition, hits mostly inhibitors; also: potency is read from the fitted curve at half-maximal effect; % is scaled to controls: 0 for no effect and ±100 for the full control effect; nearly all actives have a fitted effect of over 60% in size
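Read-out: hydroperoxide product oxidises ferrous iron, measured as xylenol orange complex via the 573-to-405 nm absorbance ratio after 30 min. Reaction: 50 nM enzyme, 15 min compound preincubation, 45 uM arachidonic acid, 90 min RT, Hepes pH 7.5 with Triton X-100.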
GFP derepression: epigenetic GFP locus derepression in mouse cells; mouse C127i GFP locus derepression, cytometry, 30 h; Potency, µM (doses to about 46.1 µM), inactives show top-dose GFP derepression (activation); hit rate 0.09% among 68,000; also: % of control where 0% means no effect
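Locus derepression in mouse mammary C127i cells whose integrated CMV-GFP reporter is normally silent; GFP expression after 30 h compound treatment was quantified by counting fluorescent cells.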
* hit, by the source's call; ? = inconclusive; nt = no result given; [ ] = remark or other dose. Most compounds without a hit are left out; they make up all but 2.3% or so of the library. Unless noted, calls follow the shape of the dose curve; as a rule, active = well fitted curve in the direction sought with a large enough effect; inconclusive = small, poorly fitted or top-dose-only effect, or another doubt; inactive = no such curve, though single readings can be large; an effect the other way counts as inactive or inconclusive.

SMILES	Ub-GFP proteasome	Tau filament bind	ALOX15 inhib	HBB splice mod	15-hLO-2 inh	GFP derepression
COc1ccc(Cl)cc1NC(=O)C1CCCN(S(=O)(=O)c2cccc3nonc23)C1 (centres undefined)	?	25µM*	-5%	4%[1.84 µM]	nt	2%
CC1=C(\C=C/C(C)=C/C=C\C(C)=C\C(=O)O)C(C)(C)CCC1	1%	?	?	1%[20.6 µM]	-1%	0%
CCc1ccc(NC(=O)c2ccc3c(c2)C(=O)N(Cc2ccco2)C3=O)cc1	-14%	25µM*	-14%	-1%	nt	nt
Oc1ccc(Cl)cc1C=Nc1cnc2ccccc2c1	-5%[9.17 µM]	-3%[11.4 µM]	1%[11.4 µM]	3%[9.22 µM]	-6%[11.4 µM]	-7%[9.22 µM]
NC(Cc1cc(I)c(Oc2cc(I)c(O)c(I)c2)c(I)c1)C(=O)O (centres undefined)	nt	nt	13µM*	nt	-2%	nt
COc1cccc(C(=O)NC(=S)Nc2ccc(N3CCCC3)cc2)c1	nt	nt	nt	nt	13µM*	nt
CN1CCC(CNC(=O)c2ccc(Cc3nc4ccccc4[nH]3)cc2)CC1	nt	nt	-2%	nt	nt	nt
N#C/C(=C/c1ccc(N2CCOCC2)o1)c1ccc(Cl)cc1	nt	nt	nt	nt	10µM*	nt
CC(=O)N1CCC2(CCCN(Cc3nccs3)C2)CC1	1%	-6%	-2%	2%	-2%	28%[9.22 µM]
CC(C)N(CCNC(=O)c1ccc(Cc2nc3ccccc3[nH]2)cc1)C(C)C	nt	nt	4%	nt	nt	nt
Cc1c(N/C=C/C(=O)c2cccs2)c(=O)n(-c2ccccc2)n1C	0%	-16%	25µM*	-3%	-20%	0%
Cc1ccc2oc3c(c(=O)c2c1)C(c1cccc(O)c1)N(c1ccccn1)C3=O (centres undefined)	0%	13µM*	-11%	0%	-5%	-3%
COc1ccc2ccccc2c1C1CC(=O)N2CN(Cc3ccco3)CSC2=C1C#N (centres undefined)	12%	7.9µM*	?	0%	13µM*	nt
FC(F)(F)c1cc(-c2ccc3c(c2)OCO3)nc(NCc2ccco2)n1	1%	-10%	20µM*	7%	3%	-2%
c1csc(-c2nc3ccccc3[nH]2)c1	-4%	-4%	-16%	-1%	nt	2%
Cc1cc(CCC(=O)O)c(C)cc1CCC(=O)O	nt	nt	nt	nt	-1%	-3%[20.6 µM]
Oc1ccc(N2CCN(c3ncnc4sc5c(c34)CCC5)CC2)cc1	3%	-19%	3.2µM*	-3%	?	-1%
CCOC(=O)c1cnc2c(C)c(Cl)ccc2c1N1CCOCC1	-4%	-9%	6%	-1%	9%	nt
Cc1ccc2nsnc2c1S(=O)(=O)N1CCN(CCc2ccccc2)CC1	-8%	25µM*	-2%	3%	3%	0%
COc1ccc(Cc2nnc3n2N=C(c2cc4ccccc4o2)CS3)cc1OC	3%	32µM*	-26%	0%[57.5 µM]	nt	1%
Nc1c(NCCCN2CCOCC2)c2ccccc2oc1=O	11%	-3%	?	0%	0%	3%
CC(C)c1ccc(-c2nnn(CCC(=O)O)n2)cc1	-2%	3%	1.6µM*	0%[57.5 µM]	-9%	0%
O=C(Cc1ncc(C(F)(F)F)cc1Cl)N1CCN(c2ccc(F)cc2)CC1	nt	nt	nt	nt	0%	nt
Cn1cccc1C(=O)N1CCC2(CCCN(c3ccccc3)C2)CC1	-11%	-11%	-16%	5%	1%	0%[9.22 µM]
Cc1nc2ccccc2c2oc(C(=O)N3CCc4ccccc4C3)cc12	0%	416%	20µM*	-1%	-2%	-2%
Cc1cc(C)n2nc(C(=O)Nc3ccccc3N3CCOCC3)nc2n1	3%	9%	13%	-2%	-6%	1%
CCOC(=O)c1c(NC(=O)CSc2n[nH]c(N)n2)sc(CC)c1C	-16%	18%	-10%	-1%	18%	0%
